# Results reported in PubChem BioAssay AID1159580 (chemical genetic matrix, 2015).
# Values joined by “and” are separate entries in the source; they are usually repeats but may differ in a detail not shown here. Equal values may be shown once. Out of some 5,500 compounds screened, about 2,000 (36%) were called active. Inconclusive results (about 18%) are left out. Rule as the data show it: active = normalized growth mostly below about 0.91 (no sharp cut-off); inconclusive = no clear call, values can overlap the other calls; inactive = mostly above about 0.92. Some of the results follow. Some structures have more than one record in an assay (separate samples or runs), and their calls can disagree.
# Assay: chemical genetic growth profiling, strain panel (AID 1159580);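 also: tested at 20 µM; growth read once vehicle control cultures reached saturation at 30 °C; 1 = growth at the plate median or of vehicle wells; lower values mean less growth of the strain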
# Conditions: growth OD
compound,measurement,setting,value
CCN(CC)CCCC(C)Nc1c2ccc(Cl)cc2nc2ccc(OC)cc12 (stereo unspecified),normalized growth,"S. cerevisiae deletion strains, locus YJR075W, strain HOC1, stronger effect = lower value",0.813 (active)
same,normalized growth,"S. cerevisiae deletion strains, locus YKL009W, strain mrt4, stronger effect = lower value",0.863 (active)
same,normalized growth,"S. cerevisiae deletion strains, locus YKL068W, stronger effect = lower value",1 (inactive)
same,normalized growth,"S. cerevisiae deletion strains, locus YKL085W, strain MDH1 (second series), stronger effect = lower value",0.93 (active)
same,normalized growth,"S. cerevisiae deletion strains, locus YKL085W, strain MDH1, stronger effect = lower value",0.93 (active)
same,normalized growth,"S. cerevisiae deletion strains, locus YKL160W, strain elf1, stronger effect = lower value",0.931 (inactive)
same,normalized growth,"S. cerevisiae deletion strains, locus YKL190W, strain CNB1, stronger effect = lower value",0.79 (active)
same,normalized growth,"S. cerevisiae deletion strains, locus YKR001C, strain vps1, stronger effect = lower value",0.616 (active)
same,normalized growth,"S. cerevisiae deletion strains, locus YKR026C, strain gcn3, stronger effect = lower value",1.04 (inactive)
same,normalized growth,"S. cerevisiae deletion strains, locus YKR091W, strain srl3, stronger effect = lower value",1.02 (inactive)
same,normalized growth,"S. cerevisiae deletion strains, locus YLL001W, strain dnm1, stronger effect = lower value",0.902 (active)
same,normalized growth,"S. cerevisiae deletion strains, locus YLL026W, stronger effect = lower value",1.02 (inactive)
same,normalized growth,"S. cerevisiae deletion strains, locus YLL041C, strain sdh2, stronger effect = lower value",1.03 (inactive)
same,normalized growth,"S. cerevisiae deletion strains, locus YLR027C, strain aat2, stronger effect = lower value",0.964 (inactive)
same,normalized growth,"S. cerevisiae deletion strains, locus YLR039C, strain RIC1, stronger effect = lower value",0.949 (inactive)
same,normalized growth,"S. cerevisiae deletion strains, locus YLR058C, strain SHM2, stronger effect = lower value",0.524 (active)
same,normalized growth,"S. cerevisiae deletion strains, locus YLR102C, strain apc9, stronger effect = lower value",0.855 (active)
same,normalized growth,"S. cerevisiae deletion strains, locus YLR113W, strain HOG1, stronger effect = lower value",0.741 (active)
same,normalized growth,"S. cerevisiae deletion strains, locus YLR221C, strain rsa3, stronger effect = lower value",0.993 (inactive)
same,normalized growth,"S. cerevisiae deletion strains, locus YLR258W, strain gsy2, stronger effect = lower value",0.954 (inactive)
same,normalized growth,"S. cerevisiae deletion strains, locus YLR262C, strain YPT6 (second series), stronger effect = lower value",0.992 (inactive)
same,normalized growth,"S. cerevisiae deletion strains, locus YLR262C, strain YPT6, stronger effect = lower value",0.945 (inactive)
same,normalized growth,"S. cerevisiae deletion strains, locus YLR268W, strain sec22, stronger effect = lower value",0.717 (active)
same,normalized growth,"S. cerevisiae deletion strains, locus YLR320W, strain mms22, stronger effect = lower value",0.973 (inactive)
same,normalized growth,"S. cerevisiae deletion strains, locus YLR330W, strain CHS5, stronger effect = lower value",0.883 (active)
same,normalized growth,"S. cerevisiae deletion strains, locus YLR342W, strain FKS1 (second series), stronger effect = lower value",0.632 (active)
same,normalized growth,"S. cerevisiae deletion strains, locus YLR342W, strain FKS1, stronger effect = lower value",1.01 (inactive)
same,normalized growth,"S. cerevisiae deletion strains, locus YLR357W, strain rsc2, stronger effect = lower value",1.07 (inactive)
same,normalized growth,"S. cerevisiae deletion strains, locus YLR370C, strain arc18, stronger effect = lower value",0.955 (inactive)
same,normalized growth,"S. cerevisiae deletion strains, locus YLR371W, strain rom2, stronger effect = lower value",0.93 (inactive)
same,normalized growth,"S. cerevisiae deletion strains, locus YLR384C, strain iki3, stronger effect = lower value",1.04 (inactive)
same,normalized growth,"S. cerevisiae deletion strains, locus YLR418C, strain cdc73, stronger effect = lower value",0.959 (inactive)
same,normalized growth,"S. cerevisiae deletion strains, locus YML016C, strain PPZ1, stronger effect = lower value",1.01 (inactive)
same,normalized growth,"S. cerevisiae deletion strains, locus YML032C, strain rad52, stronger effect = lower value",0.544 (active)
same,normalized growth,"S. cerevisiae deletion strains, locus YML120C, strain ndi1, stronger effect = lower value",0.995 (inactive)
same,normalized growth,"S. cerevisiae deletion strains, locus YML124C, strain tub3, stronger effect = lower value",0.858 (active)
same,normalized growth,"S. cerevisiae deletion strains, locus YMR058W, strain fet3, stronger effect = lower value",0.961 (inactive)
same,normalized growth,"S. cerevisiae deletion strains, locus YMR078C, strain ctf18, stronger effect = lower value",0.954 (inactive)
same,normalized growth,"S. cerevisiae deletion strains, locus YMR125W, strain sto1, stronger effect = lower value",0.989 (inactive)
same,normalized growth,"S. cerevisiae deletion strains, locus YMR129W, stronger effect = lower value",1.04 (inactive)
same,normalized growth,"S. cerevisiae deletion strains, locus YMR205C, strain PFK2, stronger effect = lower value",0.973 (inactive)
same,normalized growth,"S. cerevisiae deletion strains, locus YMR223W, strain ubp8, stronger effect = lower value",0.508 (active)
same,normalized growth,"S. cerevisiae deletion strains, locus YMR231W, strain pep5, stronger effect = lower value",1.02 (inactive)
same,normalized growth,"S. cerevisiae deletion strains, locus YMR263W, strain SAP30, stronger effect = lower value",0.948 (inactive) and 0.979 (inactive)
same,normalized growth,"S. cerevisiae deletion strains, locus YMR307W, strain GAS1, stronger effect = lower value",1.15 (inactive) and 0.985 (inactive)
same,normalized growth,"S. cerevisiae deletion strains, locus YNL067W, strain RPL9B, stronger effect = lower value",0.703 (active)
same,normalized growth,"S. cerevisiae deletion strains, locus YNL071W, strain lat1, stronger effect = lower value",1.02 (inactive)
same,normalized growth,"S. cerevisiae deletion strains, locus YNL128W, strain TEP1, stronger effect = lower value",0.743 (active) and 0.988 (inactive)
same,normalized growth,"S. cerevisiae deletion strains, locus YNL153C, strain GIM3, stronger effect = lower value",0.819 (active)
same,normalized growth,"S. cerevisiae deletion strains, locus YNL175C, strain NOP13, stronger effect = lower value",0.992 (inactive)
same,normalized growth,"S. cerevisiae deletion strains, locus YNL183C, strain NPR1, stronger effect = lower value",0.644 (active)
same,normalized growth,"S. cerevisiae deletion strains, locus YNL197C, strain WHI3, stronger effect = lower value",1 (inactive)
same,normalized growth,"S. cerevisiae deletion strains, locus YNL209W, strain ssb2, stronger effect = lower value",0.985 (inactive)
same,normalized growth,"S. cerevisiae deletion strains, locus YNL224C, strain SQS1, stronger effect = lower value",0.959 (inactive)
same,normalized growth,"S. cerevisiae deletion strains, locus YNL233W, strain BNI4, stronger effect = lower value",0.756 (active)
same,normalized growth,"S. cerevisiae deletion strains, locus YNL248C, strain rpa49, stronger effect = lower value",1.01 (inactive)
same,normalized growth,"S. cerevisiae deletion strains, locus YNL250W, strain rad50, stronger effect = lower value",0.952 (inactive)
same,normalized growth,"S. cerevisiae deletion strains, locus YNL271C, strain bni1, stronger effect = lower value",1.02 (inactive)
same,normalized growth,"S. cerevisiae deletion strains, locus YNL298W, strain CLA4, stronger effect = lower value",1 (inactive)
same,normalized growth,"S. cerevisiae deletion strains, locus YNL307C, strain MCK1, stronger effect = lower value",0.622 (active)
same,normalized growth,"S. cerevisiae deletion strains, locus YNL322C, strain KRE1 (second series), stronger effect = lower value",1.01 (inactive)
same,normalized growth,"S. cerevisiae deletion strains, locus YNL322C, strain KRE1, stronger effect = lower value",0.794 (active)
same,normalized growth,"S. cerevisiae deletion strains, locus YNR049C, strain mso1, stronger effect = lower value",1.04 (inactive)
same,normalized growth,"S. cerevisiae deletion strains, locus YNR052C, strain pop2, stronger effect = lower value",0.821 (active)
same,normalized growth,"S. cerevisiae deletion strains, locus YOL006C, strain TOP1, stronger effect = lower value",0.847 (inactive)
same,normalized growth,"S. cerevisiae deletion strains, locus YOL012C, strain htz1",2.88 [resistant] (active)
same,normalized growth,"S. cerevisiae deletion strains, locus YOL147C, strain pex11, stronger effect = lower value",0.6 (active)
same,normalized growth,"S. cerevisiae deletion strains, locus YOR001W, strain rrp6, stronger effect = lower value",0.966 (inactive)
same,normalized growth,"S. cerevisiae deletion strains, locus YOR061W, strain CKA2, stronger effect = lower value",0.71 (active)
same,normalized growth,"S. cerevisiae deletion strains, locus YOR069W, strain VPS5, stronger effect = lower value",0.848 (active)
same,normalized growth,"S. cerevisiae deletion strains, locus YOR070C, strain gyp1, stronger effect = lower value",0.985 (inactive)
same,normalized growth,"S. cerevisiae deletion strains, locus YOR080W, strain dia2, stronger effect = lower value",1.03 (inactive)
same,normalized growth,"S. cerevisiae deletion strains, locus YOR083W, strain WHI5 (second series), stronger effect = lower value",0.955 (inactive)
same,normalized growth,"S. cerevisiae deletion strains, locus YOR083W, strain WHI5, stronger effect = lower value",0.97 (inactive)
same,normalized growth,"S. cerevisiae deletion strains, locus YOR106W, strain vam3, stronger effect = lower value",0.916 (inactive)
same,normalized growth,"S. cerevisiae deletion strains, locus YOR136W, strain idh2, stronger effect = lower value",0.928 (inactive)
same,normalized growth,"S. cerevisiae deletion strains, locus YOR144C, strain elg1, stronger effect = lower value",0.776 (active)
same,normalized growth,"S. cerevisiae deletion strains, locus YOR184W, strain ser1, stronger effect = lower value",0.59 (active)
same,normalized growth,"S. cerevisiae deletion strains, locus YOR231W, strain MKK1, stronger effect = lower value",0.686 (active)
same,normalized growth,"S. cerevisiae deletion strains, locus YOR265W, strain rbl2, stronger effect = lower value",1.02 (inactive)
same,normalized growth,"S. cerevisiae deletion strains, locus YOR270C, strain vph1, stronger effect = lower value",0.996 (inactive)
same,normalized growth,"S. cerevisiae deletion strains, locus YOR290C, strain snf2, stronger effect = lower value",0.8 (active)
same,normalized growth,"S. cerevisiae deletion strains, locus YOR316C, strain cot1, stronger effect = lower value",0.751 (active)
same,normalized growth,"S. cerevisiae deletion strains, locus YPL051W, strain arl3, stronger effect = lower value",0.961 (inactive)
same,normalized growth,"S. cerevisiae deletion strains, locus YPL055C, strain LGE1, stronger effect = lower value",0.746 (active)
same,normalized growth,"S. cerevisiae deletion strains, locus YPL078C, strain atp4, stronger effect = lower value",0.936 (inactive)
same,normalized growth,"S. cerevisiae deletion strains, locus YPL106C, strain sse1, stronger effect = lower value",0.984 (inactive)
same,normalized growth,"S. cerevisiae deletion strains, locus YPL240C, strain hsp82, stronger effect = lower value",0.998 (inactive)
same,normalized growth,"S. cerevisiae deletion strains, locus YPL241C, strain CIN2, stronger effect = lower value",0.914 (active)
same,normalized growth,"S. cerevisiae deletion strains, locus YPL256C, strain CLN2, stronger effect = lower value",0.797 (active)
same,normalized growth,"S. cerevisiae deletion strains, locus YPR119W, strain clb2, stronger effect = lower value",0.946 (inactive)
same,normalized growth,"S. cerevisiae deletion strains, locus YPR141C, strain kar3, stronger effect = lower value",1.04 (inactive)
same,normalized growth,"S. cerevisiae deletion strains, locus YPR163C, strain tif3, stronger effect = lower value",1.02 (inactive)
same,normalized growth,"S. cerevisiae deletion strains, locus YPR167C, strain met16, stronger effect = lower value",0.866 (active)
same,normalized growth,"S. cerevisiae deletion strains, strain wtn01, stronger effect = lower value",0.665 (active)
same,normalized growth,"S. cerevisiae strains, strain wild type, stronger effect = lower value",0.755 (active)
